# Measurements as given in ChEMBL document CHEMBL3988442, “University of Dundee, Small-Polar-MMV Screening Library” (2021).
# The campaign covered roughly 48,000 compounds. About 13,000 (27%) showed an effect of 50% or more. The list shows a part of the results.
# System: Wolbachia pipientis
# Test: Anti-Wolbachia Cell-Based Screen
# Format: functional
# Design: scale not given: in the data most compounds retested in dose-response had high values
# Details: 5 µM
row,SMILES,Percent Effect
1,O=C(c1ccc(=O)[nH]n1)N1CCCC1CCc1ccccc1 (configuration not stated),-7.859%
2,CN(C)CC1CSCCCN1S(=O)(=O)Cc1ccc(C(F)(F)F)cc1 (configuration not stated),-4.653%
3,c1ccc2oc(N3CCCCC3Cn3cncn3)nc2c1 (configuration not stated),-11.74%
4,Cc1nn(CCC#N)c(C)c1[C@@H]1C=C[C@@H](NCc2cccc(Cl)c2)C1,-10.09%
5,CCN1CCN(C(=O)NC(C)c2noc(-c3ccccc3)n2)CC1 (configuration not stated),0.3597%
6,CN1C(=O)CC[C@]12CC[C@@H](NC(=O)NCc1cccnc1)CC2.O=C(O)C(F)(F)F,120.2%
7,COc1ccc(C(=O)N2C[C@@H](C(=O)O)[C@H](c3ccccc3)C2)c(O)c1,5.335%
8,Cc1nnc(N2CCCC(CS(N)(=O)=O)C2)c(C#N)c1C (configuration not stated),-0.6364%
9,Cl.Cl.O[C@@H]1C[C@@](CNCC2CC2)(COc2cccnc2)C[C@@H]1O,-8.613%
10,COc1cc(F)c(C(C)NC(=O)c2cccnc2C)cc1OC (configuration not stated),-13.32%
11,Cc1cnn(CC2CN(Cc3nccn3C)CCO2)c1 (configuration not stated),-4.713%
12,N#Cc1cc(NC(=O)C2CC=CC2)ccc1N1CCC(O)CC1,-4.254%
13,CCC1CCCCN1C(=O)Cn1nc(-c2ccc(C)o2)cc(N)c1=O (configuration not stated),125.9%
14,OCCN1CCc2[nH]nc(C(c3ccccc3)c3ccccc3)c2C1,13.32%
15,COCC1CN(Cc2ccc3c(c2)OCO3)Cc2ncn(C)c21.O=C(O)C(F)(F)F.O=C(O)C(F)(F)F (configuration not stated),103.2%
16,COc1cccc2[nH]cc(CCNC(=O)N3CCCC3CO)c12 (configuration not stated),-6.356%
17,Cc1nn(C)cc1S(=O)(=O)N[C@@H]1CCC[C@@H](N2CCCC2)[C@@H]1O,95.33%
18,CCCC(=O)N(C)C(c1cccc(F)c1)c1ccccn1 (configuration not stated),104.7%
19,COCCN1CCC(Cc2cnc(-c3ccccc3C(=O)O)cn2)CC1,103.8%
20,CCc1cccc(CC(=O)NC2CCN(C(=O)NC(C)(C)C)CC2)c1,-13.61%
21,O=C(c1cccc2ncccc12)N1CCCN(c2cccnn2)CC1,-3.765%
22,Cc1ccc2nc(C(=O)N3C[C@@H](C(=O)O)[C@H](c4cccnc4)C3)cn2c1,96.84%
23,Cc1nc2ccc(C(=O)N3CCC(COc4ccccn4)CC3)cc2[nH]1,160.4%
24,CN(Cc1ccco1)C(=O)NC(Cn1ccnc1)C(C)(C)C (configuration not stated),-3.966%
25,CN(C)C(=O)N1C[C@H]2CCC[C@@]2(COc2ccccn2)C1.O=C(O)C(F)(F)F,-14.43%
26,Cc1ccoc1C(=O)NC(CC(C)C)C(=O)N1CCC(CO)CC1 (configuration not stated),-14.58%

row,SMILES,Percent Effect
1,CCOC(=O)N1CCC(OC)c2ccccc2N(C)C(=O)C1 (configuration not stated),82.02%
2,CC(C)NC(=O)NCCn1cnc(C2CCCC2)cc1=O,-0.7993%
3,O=S(=O)(NCC1COCCO1)c1ccc(C2CCCCC2)cc1 (configuration not stated),-20.85%
4,CS(=O)(=O)Cc1nc(C2CC2)nn1-c1ccccn1,-14.62%
5,CCn1nc(C)cc1C(=O)N1C[C@@H]2C[C@@H](C)O[C@@H]2C1.O=C(O)C(F)(F)F,99.49%
6,Cc1ccc(S(=O)(=O)NCC2CNCCOC2)cc1Cl (configuration not stated),-1.884%
7,O=C(O)C(F)(F)F.O=C(O)C(F)(F)F.O=C(O)C(F)(F)F.O=C(O)C(F)(F)F.c1ccc(CN2CCc3c(COCc4ccncc4)cncc3C2)nc1,100.9%
8,CNC(=O)C1CCCCN1C(=O)c1csc(-c2ccccc2)n1 (configuration not stated),-0.9781%
9,Cc1cc(N(Cc2ccccn2)C2CC2)n2nc(C(F)(F)F)nc2n1,23.9%
10,COCCn1cc(C(=O)N2CCCC2c2ccncc2)c2ccccc21 (configuration not stated),12.21%
11,COc1ccc(F)c(F)c1CN1CCC2(CC1)[C@H](O)C[C@@H]2OCCN,1.725%
12,CN1CCC2(CC1)CN(C(=O)c1cccc3cccnc13)CCN2C,-18.03%
13,CS(=O)(=O)c1cnc(N2CCCC2)nc1C1CCN(C(=O)C2CC2)CC1,114.1%
14,CC1CCN(C(=O)c2ccnc(-n3cncn3)c2)c2ccccc21 (configuration not stated),8.063%
15,CC(C)c1cc(C(=O)NCc2nc(-c3ccc(F)cc3)n[nH]2)n[nH]1,8.194%
16,CC1CN(Cc2ccccc2Cn2cccn2)CCN1C (configuration not stated),-6.674%
17,Cn1cc(C(=O)N2CC[C@@H]3[C@@H]2CCN3c2ccccn2)cn1,-3.073%
18,CSCC(=O)Nc1ncn(Cc2cccc(Br)c2)n1,13.99%
19,COc1ncc(C(=O)NCc2ccccc2)cn1,-10.01%
20,CC(=O)N1CCC(c2nc(Cc3ccccc3)no2)C1 (configuration not stated),-18.53%
21,CCCN(Cc1cccnc1)C(=O)C1CCNC1 (configuration not stated),-6.629%
22,O=C(COC1CCCCC1)Nc1ccn(Cc2cccnc2)n1,3.333%
23,Cn1ccc(CN2CCC(COC3CCCC3)CC2)cc1=O,0.749%
24,O=C(CCCOc1cccc(F)c1)N1CCCC(n2cccn2)C1 (configuration not stated),116.5%
25,Cc1noc(C)c1-c1nc(C2CCCN(C(=O)C(C)C)C2)ccc1CO (configuration not stated),110.5%
26,O=C(Nc1cnc(C2CC2)nc1)N1CCC(CN2CCCC2)C1 (configuration not stated),2.987%

row,SMILES,Percent Effect
1,Cc1ccn(-c2ccccc2NCc2ccccn2)n1,5.866%
2,Cc1nc(N2CCC(C(O)c3nccn3C)CC2)c2cccnc2n1 (configuration not stated),-5.3%
3,CC(Cn1cccn1)NC(=O)Nc1cccnc1 (configuration not stated),-4.722%
4,CN(Cc1ccc(F)cc1)[C@@H]1CN(S(=O)(=O)N(C)C)C[C@H]1O,124.5%
5,CN1CCN2CCN(Cc3ccccc3Cn3cccn3)CC2C1 (configuration not stated),-0.2104%
6,Cc1nc2c(c(C)c1CC(=O)Nc1ccc(Cl)cc1)c(=O)[nH]n2C,-4.982%
7,CN(C)CCCNC(=O)c1ccccc1NC(=O)c1cc(Cl)ccc1Cl,87.51%
8,O=C(NCCc1ccccc1)C1CCC(Cn2cnnn2)CC1 (configuration not stated),3.007%
9,Cc1ccc(Cl)c2c1C1(NC(=O)c3cccnc3N1)C(=O)N2 (configuration not stated),-5.673%
10,Cc1cc(CNC(=O)C2CCC(=O)N(Cc3ccccc3F)C2)on1 (configuration not stated),-7.53%
11,CNC(=O)[C@@H](CC(C)C)N1CCC[C@H]1C(=O)N(C)Cc1ccccc1.Cl,3.832%
12,CN1CCC(N(C)C(=O)c2cnn(-c3cc(F)ccc3F)c2N)CC1,123.1%
13,CN1CCCN(C(=O)c2cc(-c3cc[nH]n3)n3ccccc23)CC1.O=C(O)C(F)(F)F.O=C(O)C(F)(F)F,9.313%
14,CC1CCN(S(=O)(=O)N2CCCC(c3cccc(C(=O)O)c3)C2)CC1 (configuration not stated),-0.2169%
15,Cc1nnc(CNC(=O)[C@@H]2C[C@H](NC(=O)C(C)(C)C)CN2C)[nH]1,-6.748%
16,Cc1ccc(CN2CC(C(=O)NCC3CC3)C3(CCOCC3)C2)s1.O=C(O)C(F)(F)F (configuration not stated),9.43%
17,O=C(CCCOc1ccc(F)cc1)N1CCCC(n2cccn2)C1 (configuration not stated),-3.272%
18,CC(CO)(NC(=O)Nc1nncs1)C1CCCCC1 (configuration not stated),-9.276%
19,COc1ccc(CNC2CCCc3nc(N(C)C)ncc32)c(OC)c1 (configuration not stated),113.1%
20,CCOCCOc1ccc(S(=O)(=O)N2CCc3c(nc[nH]c3=O)C2)cc1,99.77%
21,CC(NC(=O)NCC1(c2ccc(F)cc2)CC1)c1nncn1C (configuration not stated),98.23%
22,Cc1ccc(C(C)(O)CNC(=O)c2sccc2OC(F)F)o1 (configuration not stated),-15.69%
23,CC(C)OCCCNC(=O)CS(=O)(=O)Cc1ccc(C(C)(C)C)cc1,103.7%
24,O=C(CCNc1ncccn1)N1CCC(Nc2cccnn2)CC1,106.9%
25,O=C(c1cccs1)N1CC[C@H]2[C@@H]1CCC(=O)N2c1cccnc1,-2.771%
26,CCOCC1CN(Cc2ccc3c(c2)OCO3)Cc2nccn2C1 (configuration not stated),77.74%

row,SMILES,Percent Effect
1,Cn1cc(C(=O)OCC(N)=O)c(-c2ccc(F)cc2F)n1,-2.814%
2,Cc1ccc(CNCC2CCc3nnc(C(C)C)n3C2)s1 (configuration not stated),-11.01%
3,CCNC(=O)C1(Cc2cc(-c3ccc(C)cc3)no2)CCCN(C)C1 (configuration not stated),151.7%
4,CN1CCCCC1c1nc(Cc2cccc(F)c2)no1 (configuration not stated),-5.711%
5,Cc1cc(C)n(C2CN(CC(O)COc3ccc(F)cc3)C2)n1 (configuration not stated),3.815%
6,Cc1cc2c(cc1C)OC(C(=O)NCCNC(=O)C1CCCC1)C2 (configuration not stated),-3.964%
7,CC1(C)Oc2ccc(NC(=O)c3ccc(=O)[nH]n3)cc2O1,-5.037%
8,CC(C)C(=O)N1CCN(C(=O)c2cc(C(C)C)on2)[C@H]2CS(=O)(=O)C[C@H]21,-2.919%
9,CCn1cnnc1CNC(=O)c1ccc(Cl)cc1F,9.197%
10,CN(CC(=O)N1CCCC1)C(=O)c1ccccc1F,15.74%
11,COc1ccc(F)cc1CSCC(=O)N(C)C1CC1,-12.98%
12,CC(O)CN1CCN(C(=O)CN(C)c2ccc(Cl)cn2)CC1 (configuration not stated),-12.66%
13,CCc1noc(C(C)N2CCCN(Cc3noc(C4CC4)n3)CC2)n1 (configuration not stated),8.614%
14,O=C(Nc1cc(-c2ccncc2)no1)C1CCCCC1,-8.136%
15,O=C(O)c1ccnc(-c2ccnc(N3CCCCCC3)n2)c1,-0.3436%
16,CN(Cc1nc(CC2CC2)no1)CC1COc2ccccc2O1 (configuration not stated),-4.512%
17,O=S1(=O)C[C@@H]2[C@H](C1)N(Cc1ncc[nH]1)CCN2C/C=C/c1ccccc1,-2.971%
18,COCc1cc(N(CC(F)F)C2CC2)n2ncnc2n1,-15.21%
19,Cc1nn(C)c(C)c1OCC(=O)N1CCCc2c(F)ccc(F)c21,-4.523%
20,CC(=O)N1CCCC(Cc2nccn2C)C1 (configuration not stated),104.6%
21,O=C1NCCCCC1Sc1ccc(F)c(F)c1 (configuration not stated),87.86%
22,CC(C)Cc1cc(C(=O)NCC(O)c2ccc(F)cc2)n(C)n1 (configuration not stated),0.3453%
23,Cc1nn(C)c(C)c1CCC(=O)Nc1nnc(C2CC2)s1,27.73%
24,COCc1ccccc1C(=O)N(C)Cc1ncc(C)c(OC)c1C,29.72%
